KB-V1 cytotox: kills drug-selected multidrug resistant KB-V1 cells. hit rate 3.4% among 400,000. AID 1347076. Potency, µM (titrated, usually from 46.1 µM), actives largely listed as cytotoxic. KB-V1 MDR cells viability, CellTiter-Glo, 72 h; further: on the % scale 0 is the no-effect control and ±100 the full control effect; nearly all actives have a fitted effect of over 60% in size
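KB-V1 cells (P-gp-expressing MDR subline of KB-3-1) in phenol-red-free DMEM with 10% FBS were exposed to library compounds over a concentration series for 72 h at 37 degrees C. Viability read by CellTiter-Glo luminescence; concentration-effect curves fitted after normalization.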
MCF10A rereplic: induces DNA re-replication in MCF 10a normal breast cells; MCF 10A DNA re-replication, Hoechst nuclear intensity, 48 h; Potency, µM (highest dose often 46.1 µM), for inactives: at the highest dose activity, positive = re-replication, hits mostly activators; hit rate 2.9% among 350,000; AID 624296; further: % of control where 0% means no effect; nearly all actives have a fitted effect of over 50% in size
ELG1 repair inh: inhibitors of ELG1-dependent DNA repair in HEK293T cells; Potency, µM (doses to about 46.1 µM), for the others: top-dose activity change, negative = inhibition, most hits filed as inhibitors; hit rate 2.3% among 330,000; HEK293T ELG1-luciferase reporter, luminescence, 16 h; DNA damage induced by 5-fluorouridine; further: on the % scale 0 is the no-effect control and ±100 the full control effect; nearly all actives have a fitted effect of over 55% in size
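HEK293T cells expressing luciferase-tagged ELG1 (2,000/well) received 5-Fluorouridine plus compound or DMSO for 16 hr at 37 °C. Luciferase was read by ONE-Glo luminescence after 30 min at room temperature.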
SW480 rerep: inducers of DNA re-replication in SW480 colon cancer cells | hit rate 1.8% among 340,000 | AID 624297 | SW480 DNA re-replication, Hoechst DNA content imaging, 48 h | Potency, µM (series often up to 46.1 µM), for inactives: top-dose re-replication activation, actives largely listed as activators; further: % of control where 0% means no effect; nearly all actives have a fitted effect of over 55% in size
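Hoechst fluorescence of nuclei (405 nm excitation, 500-530 nm emission) measured by plate-scanning imager after 48 hr compound exposure at 37 C; re-replication scored as increased number of nuclei with elevated intensity.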
KB-3-1 cytotox: kills parental KB-3-1 adenocarcinoma cells; Potency, µM (titrated, usually from 46.1 µM), hits mostly cytotoxic; AID 1347075; hit rate 1.4% among 400,000; KB-3-1 viability, CellTiter-Glo ATP luminescence, 72 h; further: on the % scale 0 is the no-effect control and ±100 the full control effect; nearly all actives have a fitted effect of over 60% in size
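KB-3-1 parental drug-naive adenocarcinoma cells in DMEM/10% FBS, incubated 72 h at 37 C with pin-transferred compounds across a concentration series. Viability by CellTiter-Glo luminescence; concentration-response curves fitted after normalization.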
An asterisk follows results filed as active; i = inactive; u = inconclusive; x = no result shown; ! = not active in a repeat; [ ] = dose if it differs, or a comment. In the library only some 8.1% were active in any assay of this set; here they are far more common. The call rests on the fitted dose curve; in most records, active means well fitted curve in the direction sought with a large enough effect; inconclusive means small, poorly fitted or top-dose-only effect, or another doubt; inactive means no such curve, though single readings can be large; an effect the other way counts as inactive or inconclusive. Potency means the concentration at half of the fitted maximal effect.

SMILES	KB-V1 cytotox	MCF10A rereplic	ELG1 repair inh	SW480 rerep	KB-3-1 cytotox
Cc1ccc(/C=C/C(=O)c2ccc([N+](=O)[O-])o2)cc1	u	3.26µM*	u	1.46µM*	i
Cc1ccc2c(=O)n3c(nc2c1)C(Cc1ccc(O)cc1)NC(=O)c1cc2ccccc2cc1-3 (stereo unspecified)	u	x	x	x	16.4µM*
CN(C)CCNc1nc(Oc2cccc(F)c2)c2sccc2n1	i	x	x	x	i
O=C(Nc1nc(-c2ccccn2)cs1)c1ccc(Cl)s1	u	-0.2%	u	11.9%	u
CCN(CC)S(=O)(=O)c1ccc(OC(C)C)c(NC(=O)C2=COCCO2)c1	7.31µM*	7.1%	u	1.8%	i
CCCCN(C)CCNC(=O)CCn1nc(-c2ccc(Cl)cc2)ccc1=O	i	0.0%	3.6%	-6.1%	i
O=C(C1CCN(S(=O)(=O)c2ccc(Cl)s2)CC1)N1CCN(c2ccccc2)CC1	18.4µM*	19.1%	x	-5.5%	i
O=C(Nc1ccc(-c2nc3ccc(NC(=O)c4cccs4)cc3[nH]2)cc1)c1cccs1	i	u	u	u	6.51µM*
O=C(c1csc2c1CCCC2)N1CCN(c2ccc(F)cc2)CC1	i	u	u	10.6%	i
O=C(Nc1cccc(S(=O)(=O)N2CCCCC2)c1)c1ccc(S(=O)(=O)C(F)F)cc1	7.31µM*	1.8%	20.6µM*	-3.4%	u
COc1cc(Nc2nc(SCC#N)nc3ccccc23)cc(OC)c1OC	20.6µM*	-5.4%	-3.4%	-5.6%	i
CCC(C)Sc1nc2c(c(=O)[nH]c(=O)n2C)n1CC(O)COc1ccccc1C (stereo unspecified)	18.4µM*	u	16.4µM*	-2.5%	u
Cc1ccc(C)c(N2CCN(C3C(=O)Nc4ccccc4-n4nnnc43)CC2)c1 (stereo unspecified)	11.6µM*	x	x	x	14.6µM*
CCn1c(C(=O)NC2CCC(C)CC2)cc2sccc21 (stereo unspecified)	i	8.6%	u	11.9%	i
O=C(CCl)Nc1ccccc1Sc1ccc(Cl)cc1	u	14.6µM*	u	14.6µM*	u
Cc1ccc2c(c1)C(=O)C(=O)N2c1ccc(Cl)cc1	i	0.7%	14.9%	10.3%	i
c1ccc(-c2nc3cc4ccccc4cc3[nH]2)nc1	u	9.3%	u	-0.8%	u
O=C(c1ccc(Cl)cc1)N1CCC(c2ccncc2)CC1	i	x	x	x	u
CCN(CC)C(=O)c1cc(-c2ccc(Br)cc2)on1	5.17µM*	27.0%	u	8.6%	i
Cc1ccc(C#N)c(SCCN2CCCCC2)n1	i	-2.0%	-7.2%	1.0%	i
CCOC(=O)C1=C(CSc2nc(CC)c(C)cc2C#N)OC(N)=C(C#N)C1c1ccccc1 (stereo unspecified)	i	u	4.5%	17.9%	i
COc1ccc(CCNC(=O)c2cc(S(=O)(=O)N3CCOCC3)ccc2N2CCCC2)cc1OC	i	-0.9%	9.9%	-2.5%	i
O=[N+]([O-])c1cccc(Nc2nc(Cl)nc(Cl)n2)c1	i	2.2%	-3.2%	-8.5%	i
CCn1c(Cc2ccccc2)nnc1SCC(=O)Nc1ccc(OC)cc1	i	14.9%	-11.4%	u	i
CCn1cc2nc(SCc3ccccc3F)n(Cc3ccc(C)cc3)c(=O)c2n1	i	x	x	x	i
SMILES	KB-V1 cytotox	MCF10A rereplic	ELG1 repair inh	SW480 rerep	KB-3-1 cytotox
CCC1SC(C)C/C(=N/NC(N)=O)C1C (stereo unspecified)	i	3.4%	u	-5.8%	i
COc1cc(C2CC(=O)C3=C(C2)Nc2ncnn2C3c2cccs2)cc(OC)c1OC (stereo unspecified)	i	5.5%	1.8%	-19.6%	i
Cc1ccccc1Cc1c(C)nc2nc(SCC(=O)N(C)c3ccccc3)nn2c1C	i	x	x	x	i
Cc1cc2occ(CC(=O)NCc3cccs3)c2cc1C(C)C	20.6µM*	5.8%	-9.8%	-1.8%	i
Cc1ccccc1OCCC(=O)N1CCN(S(=O)(=O)c2ccc(F)cc2)CC1	x	4.6%	3.6%	15.7%	x
CN(C)c1nc(N/N=C/c2c[nH]c3ccccc23)nc(N2CCOCC2)n1	i	19.5%	-22.8%	14.6µM*	i
Cn1c2c(c(=O)n(C)c1=O)C(C(F)(F)F)(C(F)(F)F)N=C(C1CCCCC1)N2	u	u	u	-1.6%	i
COc1ccc(C=NNc2ccc([N+](=O)[O-])cc2S(=O)(=O)Nc2ccccc2C(=O)O)cc1OC	i	18.4µM*	13.9%	-2.6%	i
COc1cccc2cc(-c3cc(=O)oc4cc(C)c(OCC(C)=O)cc34)oc12	i	19.8%	5.17µM*	6.51µM*	u
Cc1cc(SCC(=O)N/N=C/c2ccc(O)cc2O)c(C)cc1Br	10.3µM*	13.0%	u	u	u
O=C(CSc1nnc(-c2cccnc2)s1)Nc1ccnc2ccccc12	1.64µM*	1.3%	11.6µM*	-9.4%	2.31µM*
CCN1/C(=C/c2ccc3cc(C)ccc3[n+]2CC)Sc2ccccc21	i	14.2%	u	-8.4%	1.64µM*
COC(=S)Nc1cccc(C(F)(F)F)c1	i	u	0.0%	-14.8%	i
O=c1[nH]c(/C=C/c2ccccc2Cl)nc2ccccc12	i	15.6%	u	18.4µM*	u
COc1ccc(-c2cc(C(=O)NC(C)c3ccccn3)c3ccccc3n2)cc1OC (stereo unspecified)	u	u	16.4µM*	292.3%	i
Cc1cccc(NC(=O)CN(C)S(=O)(=O)c2ccc3c(c2)CCC(=O)N3)c1C	i	x	x	x	i
O=C(O)c1ccc(C(S(=O)(=O)c2ccccc2)S(=O)(=O)c2ccccc2)cc1	i	x	x	x	i
Cc1ccccc1Nc1nc(-c2ccccc2)c(C(=O)Nc2cccnc2)s1	i	23.1µM*	23.1µM*	u	i
Cc1cnc(C(=O)Nc2nc(-c3ccccc3)cs2)cn1	23.1µM*	-3.6%	u	-12.2%	i
COc1ccc2c(c1)Cc1cc(NC(=O)c3ccccc3-c3ccccc3C(=O)O)ccc1-2	i	x	x	x	i
CS(=O)(=O)N1CCN(c2ccccc2NC(=O)c2ccc3ccccc3c2)CC1	i	11.6%	11.6µM*	-2.0%	i
COc1ccccc1OCC(=O)NCCCn1ccnc1	i	4.1%	12.9%	32.0%	i
C(=Nc1ccc(/C=C/c2ccnc3ccccc23)cc1)c1ccc2c(c1)OCO2	i	x	x	x	i
O=C(C1CCN(S(=O)(=O)Cc2ccccc2)CC1)N1CCN(c2cccc(Cl)c2)CC1	i	x	x	x	i
O=C(NCC1CCCO1)c1cccc(S(=O)(=O)N(Cc2ccccc2)c2ccccc2)c1 (stereo unspecified)	8.2µM*	19.8%	1.7%	-3.8%	i
COc1ccccc1-c1ccc2c(c1)C(C)(Cc1ccc(OC(F)(F)F)cc1)C(=O)N2 (stereo unspecified)	i	x	x	x	i
Cc1cccc(C(=O)Nc2sc3c(c2C(=O)NC(C)C)CCCC3)c1	i	x	x	x	i
